Source: PubChem BioAssay AID687022 (Broad Institute, 2013)
Out of some 1,000 compounds screened, about 360 (36%) were called active. A selection follows. A number with no mark means an inactive call.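 How the source made its calls: active means Fitted curve of melting temperature shift crosses the 1.0 threshold at or below the sample's highest valid tested concentration; inconclusive means Flat fit with activity 30 to 70, or invalid fit; inactive means Opposite direction, flat within 30, or no crossing.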

Biological target: Fibroblast growth factor 22 (Homo sapiens) (UniProt Q9HCT0)
Assay: binders of human FGF22 protein, dose response, FGF22 synaptogenesis inhibitor project, biophysical, thermal shift, cherry-pick (AID 687022); further: reference of the scale not given here
Conditions: recombinant FGF22 thermal shift, SYPRO orange melting; series mostly up to 38 µM; Tm shift activity: at the top concentration

Chain of Fibroblast growth factor 22 (Homo sapiens) (Q9HCT0 whole entry, looked up): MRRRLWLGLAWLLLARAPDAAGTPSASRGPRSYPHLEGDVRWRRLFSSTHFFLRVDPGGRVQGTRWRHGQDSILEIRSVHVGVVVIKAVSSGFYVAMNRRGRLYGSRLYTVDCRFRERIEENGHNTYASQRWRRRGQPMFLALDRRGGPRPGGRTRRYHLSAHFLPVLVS

| SMILES | Tm shift activity |
| --- | --- |
| CN(C)CC(=O)Nc1ccc2c(c1)[C@@H]1C[C@H](CC(=O)N(C)C)O[C@@H](CO)[C@@H]1O2 | 0.094% |
| O=C1COc2ccc(S(=O)(=O)N3CCCC3)cc2N1 | -0.074% |
| C[C@H]1CN([C@@H](C)CO)C(=O)c2cc(NS(=O)(=O)c3cn(C)cn3)ccc2O[C@H]1CN(C)Cc1ccccc1 | -0.139% |
| OC[C@H]1[C@@H](c2ccc(-c3cccnc3)cc2)[C@@H]2CN(Cc3ccccn3)CCCCN12 | -0.15% |
| O=C(C[C@H]1CC[C@H]2[C@@H](COC[C@@H](O)CN2C(=O)C2CC2)O1)NCc1ccncc1 | -0.062% [at 42 µM] |
| Cc1nn(C)cc1NC(=O)C[C@H]1CC[C@@H]2[C@@H](COc3ccc(NC(=O)NC(C)C)cc3C(=O)N2C)O1 | -0.291% |
| COc1cccc(NC(=O)N[C@H]2C=C[C@@H](CC(=O)N3CCN(C)CC3)O[C@H]2CO)c1 | 0.241% [at 42 µM] |
| O=C1C=CCCN1S(=O)(=O)/C=C/c1ccccc1 | 0.169% |
| CCOc1ccc(C(=O)CCC(=O)Nc2ccc(C)cn2)cc1 | 0.045% |
| CCC(CC)CN1CCC(CN2C(=O)C(=O)NC[C@@H]2CC(C)C)CC1 | 0.023% |
| O=C(C[C@H]1C[C@@H]2c3cc(NC(=O)NC4CCCC4)ccc3O[C@@H]2[C@H](CO)O1)NC1CCCC1 | -0.22% |
| Nc1nccc(-c2ccc(-n3cccc3)cc2)n1 | -0.117% |
| CO[C@H]1CN(C)C(=O)c2ccc(NS(=O)(=O)c3ccc(Cl)cc3)cc2OC[C@@H](C)N(C(=O)NC(C)C)C[C@H]1C | -0.141% [at 42 µM] |
| COCCNC(=O)CCc1nnc2ccc(N3CCC(C)CC3)nn12 | -0.14% |
| CC(C)(C)NC(=O)N1CCC(CO)(Cc2ccccc2Cl)CC1 | -0.024% |
| CC(=O)N1[C@H](CO)[C@H](c2ccccc2)[C@H]1CN(C(=O)c1cccc(F)c1)C(C)C | -0.225% |
| Cc1noc(C)c1S(=O)(=O)Nc1ccc2c(c1)CC(=O)N([C@@H](C)CO)C[C@@H](C)[C@@H](CN(C)Cc1ccc(Cl)c(Cl)c1)O2 | -1.12% [at 42 µM] |
| CCCNC(=O)N1[C@@H]2CN(C(=O)c3ccccc3)c3ccccc3[C@@H]2[C@@H]1CO | 0.376% [at 42 µM] |
| O=C(O)C1CSC(c2ccc3c(c2)OCO3)N1 (stereo not drawn) | 0.16% |
| OC[C@@H]1[C@H](c2ccc(Br)cc2)[C@@H]2CN(Cc3cncnc3)CCCCN12 | -0.264% [at 42 µM] |
| CO[C@H]1CN(C)C(=O)c2cc(NC(=O)CC(F)(F)F)ccc2OC[C@@H](C)N(C(C)=O)C[C@H]1C | -0.187% [at 42 µM] |
| CNC[C@H]1Oc2ccc(NC(=O)Nc3ccc(OC)cc3)cc2C(=O)N([C@H](C)CO)C[C@@H]1C | -0.083% [at 42 µM] |
| CNC[C@@H]1Oc2c(NS(=O)(=O)c3ccc(OC)cc3)cccc2C(=O)N([C@@H](C)CO)C[C@@H]1C | -0.136% |
| COc1ccc(S(=O)(=O)N(C)C[C@@H]2Oc3c(NC(=O)c4cc(C)nn4C)cccc3C(=O)N([C@H](C)CO)C[C@H]2C)cc1 | -0.141% [at 42 µM] |
| COc1ccc(S(=O)(=O)N/N=c2\oc3c(OC)cccc3cc2S(=O)(=O)c2ccc(C)cc2)cc1OC | 0.599% |
| O=C(N[C@H]1CC[C@@H](CCNS(=O)(=O)c2ccc(F)cc2)O[C@H]1CO)C1CCCC1 | -0.05% [at 42 µM] |
| CN1C(=O)c2cc(NC(=O)Cc3ccccc3)ccc2OC[C@@H]2O[C@H](CC(=O)O)CC[C@H]21 | -0.126% |
| CO[C@@H]1CN(C)C(=O)c2cc(NC(=O)NC(C)C)ccc2OC[C@@H](C)N(C)C[C@@H]1C | -0.329% |
